ALOX12 inhib – blocks human 12-lipoxygenase activity; purified 12-hLO, xylenol orange hydroperoxide absorbance; P18054; AID 1452; actives 0.12% (n = 150,000); Potency, µM (series often up to 57.1 µM), inactives show at the top dose activity change, negative = inhibition, most hits filed as inhibitors; active means well fitted inhibition curve with a large enough effect; inconclusive means small, poorly fitted or top-dose-only effect; further: potency means the concentration at half of the fitted maximal effect; nearly all actives have a fitted effect of over 55% in size
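Hydroperoxide output read as Fe(III)-xylenol orange absorbance, 573-to-405 nm ratio, after 30 min reaction with 40 uM arachidonic acid. Enzyme: 150 nM purified human 12hLO, 15 min compound preincubation; 25 mM Hepes pH 7.0, room temperature.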
PNC assembly inh – perinucleolar compartment assembly inhibition; PC3M PTB-GFP, PNC prevalence imaging, 16 h; hits give low values; activity change (PNC), negative = inhibition, % at 10 µM; actives 3.1% (n = 140,000); AID 2417;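 active means readout at or below -70, meaning at least 70% loss of cells showing the perinucleolar compartment, a nuclear body marking cancer cells; inconclusive means readout between -30 and a set limit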;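 further: plate controls were DMSO wells for no effect and camptothecin positive control wells for full effect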
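PC3M cells stably expressing PTB-GFP, 750–1000 cells/well, treated 16 h at 37 °C with compound (23 nl of library stock), in duplicate. After paraformaldehyde fixation and Hoechst stain, imaged at 20x; PNC prevalence scored by image analysis.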
Lamin A splicing – changes lamin A minigene splicing in HeLa cells; HeLa LMNA splicing GFP/RFP minigene ratio, 48 h; Potency, µM (doses to about 46.1 µM), without a hit: top-dose ratio change, negative = inhibition, usual class: inhibitors; actives 0.01% (n = 200,000); active means well fitted inhibition curve with a large enough effect in the signal ratio, with a control signal flat, not every such curve was filed as active; inconclusive means small, poorly fitted or top-dose-only effect, or effect the other way, or a change in a side signal; the % refers to the signal ratio; further: potency means the concentration at half of the fitted maximal effect
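S3 HeLa cells stably expressing lamin A-EGFP splicing minigene plus DsRed2, 600 cells/well, 48 h compound exposure at 37C. Laser-scanning cytometry; analysed as GFP (500-530 nm)/RFP (575-640 nm) total intensity ratio; 0.5% DMSO vehicle.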
ALDH1A1 block – inhibitors of human aldehyde dehydrogenase 1A1. P00352. actives 7.3% (n = 220,000). Potency, µM (doses to about 75.3 µM), inactives show top-dose activity, negative = inhibition, hits mostly inhibitors. Purified ALDH1A1, NADH fluorescence, propionaldehyde substrate;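 further: potency means the concentration at half of the fitted maximal effect; plate controls were no enzyme wells and a reference inhibitor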
Target sequence (P00352 whole entry, looked up): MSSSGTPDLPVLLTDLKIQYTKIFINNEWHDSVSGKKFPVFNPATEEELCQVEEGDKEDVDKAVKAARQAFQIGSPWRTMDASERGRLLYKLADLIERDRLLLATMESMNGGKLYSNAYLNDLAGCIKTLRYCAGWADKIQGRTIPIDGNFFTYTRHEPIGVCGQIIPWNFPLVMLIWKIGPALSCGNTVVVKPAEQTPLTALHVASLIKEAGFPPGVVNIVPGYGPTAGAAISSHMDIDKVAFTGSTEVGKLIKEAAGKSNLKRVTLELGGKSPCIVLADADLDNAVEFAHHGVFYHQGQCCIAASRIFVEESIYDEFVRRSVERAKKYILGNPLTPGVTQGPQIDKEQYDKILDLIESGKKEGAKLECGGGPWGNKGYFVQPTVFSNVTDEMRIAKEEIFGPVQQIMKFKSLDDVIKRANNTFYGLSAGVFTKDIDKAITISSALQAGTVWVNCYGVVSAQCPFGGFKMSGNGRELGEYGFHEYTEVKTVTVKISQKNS
HPGD inh – HPGD (human) dehydrogenase inhibition; P15428; purified HPGD, NADH fluorescence kinetic, PGE2 substrate; Potency, µM, for the others: at the highest dose activity change, negative = inhibition, most hits filed as inhibitors; actives 4.3% (n = 150,000); further: potency means the concentration at half of the fitted maximal effect
Target sequence (P15428 whole entry, looked up): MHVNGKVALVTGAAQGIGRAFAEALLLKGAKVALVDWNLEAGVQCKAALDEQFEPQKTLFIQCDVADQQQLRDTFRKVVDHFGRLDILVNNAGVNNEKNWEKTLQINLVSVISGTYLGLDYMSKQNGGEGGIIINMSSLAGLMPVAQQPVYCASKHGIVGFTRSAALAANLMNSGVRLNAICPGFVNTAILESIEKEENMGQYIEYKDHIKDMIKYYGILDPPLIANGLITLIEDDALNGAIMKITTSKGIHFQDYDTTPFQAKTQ
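20 nM HPGD preincubated 15 min at room temperature with compound in 50 mM Tris-HCl pH 8, 0.01% Tween 20. Started with 1 mM NAD+ and 30 uM prostaglandin E2; NADH fluorescence (360/450 nm) read 5 times over 30-s intervals, last minus first.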
Numbers without * were called inactive; ? = inconclusive; / = no result shown; [ ] = dose if it differs, or a comment. A selection: hits, their analogues and other compounds. The true share with any hit is near 10%. Unless noted, the call rests on the fitted dose curve; in most records, active means well fitted inhibition curve with a large enough effect (not every such curve was filed as active); inconclusive means small, poorly fitted or top-dose-only effect, or another doubt; inactive means no such curve, though single readings can be large or run the other way. Unless noted, on the % scale 0 is the no-effect control and ±100 the full control effect.

SMILES	ALOX12 inhib	PNC assembly inh	Lamin A splicing	ALDH1A1 block	HPGD inh
COc1ccc2c(c1OC)C(=O)OC2CC(=O)c1ccc(O)c(O)c1 (centres undefined)	?	4	13%	12%	?
Cc1cc(C2=NNC(=NCCc3ccccc3)SC2)c(C)n1CC1CCCO1 (centres undefined)	/	/	-5%[46 µM]	?	/
Cc1cccc(CNC(=O)c2cc3cc(S(=O)(=O)N4CCCCC4)ccc3n2C)c1	/	/	-8%[46 µM]	/	/
Cc1ccccc1OCCCN1C(=O)C(=O)c2cccc(C)c21	?	-15	-10%	0.11µM*	?
CCOCCOCC	-3%	/	/	5%	3%
CCOc1cc(CNC(=O)CSc2n[nH]c(-c3ccccc3)n2)cc(OCC)c1OCC	/	/	8%[46 µM]	/	/
Cc1cc(C)c(S(C)(=O)=O)c(Oc2ccc(C(C)(C)C)cc2)n1	-5%	-1	8%	16µM*	-7%
Cc1ccc(S(=O)(=O)Nc2cc(S(=O)(=O)N3CCCCC3)ccc2N2CCOCC2)cc1	/	/	/	13µM*	/
CCCCCCn1cnc2c(c1=O)c1nc3ccccc3nc1n2/N=C/c1ccco1	-9%	?	3%	25µM*	-23%
Cc1ccc(Nc2nnc(-c3ccc4c(c3)OCO4)o2)c(C)c1	-13%[11.4 µM]	/	/	19µM*	?
Cc1ccc(C(=O)CCNc2ccccc2)o1	-3%	-17	-4%	16µM*	-4%
CC1Cc2ccccc2N1C(=O)CSc1nnc(CNc2ccccc2)o1 (centres undefined)	1%	?	-9%	25µM*	-4%
CCCN1C(=O)/C(=C/c2ccc(C)s2)NC1=S	-21%	?	-7%	8.9µM*	-16%
COc1ccccc1Oc1nc2c(c(=O)n(Cc3ccccc3F)c(=O)n2C)n1C	-19%	-30	3%	8.9µM*	14µM*
C/C(=N\Nc1ccc(S(=O)(=O)N2CCOCC2)cc1[N+](=O)[O-])C(C)C	/	/	?	18µM*	/
CCOc1cc(C(=O)OCC(=O)c2c(N)n(C)c(=O)n(C)c2=O)cc(OCC)c1OCC	11%	?	3%	12%	-22%
O=C(NCc1ccccc1)c1ccc(S(=O)(=O)N2CCCc3ccccc32)cc1	-4%	45	6%	-11%	-16%
CNC(=O)COC(=O)c1cc(SC)ccc1Cl	/	/	0%[46 µM]	5%	/
C[C@H]1C[C@]2(O[C@@H]2C)C(=O)O[C@@H]2CCN(C)C/C=C(/COC(=O)[C@]1(C)O)C2=O	-3%	/	/	6%	-5%
O=C(NCc1ccc2c(c1)CCO2)Nc1ccccc1	/	/	/	-12%	/
Cc1cc(C)n(-c2ccc(Cl)c(C(=O)Nc3ccc(-c4nnc5n4CCCCC5)cc3)n2)n1	1%	20	4%	1%	1.8µM*
CSc1nc(N2CCOCC2)c2c(c1C#N)CC(C)(C)OC2	7%	31	-14%	-5%	-9%
Cc1nc(NC(C)(C)CO)c([N+](=O)[O-])cc1[N+](=O)[O-]	-1%	-119*	20%	3%	-5%
NS(=O)(=O)c1ccc(CCNC(=O)Cn2c(=O)c3cccn3c3ccc(F)cc32)cc1	/	/	25%[46 µM]	/	/
COc1ccc(N2CC(NC(=O)/C=C\c3ccccc3)CC2=O)cc1 (centres undefined)	/	/	-2%[46 µM]	/	/
SMILES	ALOX12 inhib	PNC assembly inh	Lamin A splicing	ALDH1A1 block	HPGD inh
CCOc1ccccc1NC(=S)Nc1ccc(S(N)(=O)=O)cc1	/	/	-11%[46 µM]	-7%	/
CCCNC(=O)N1CCN(S(=O)(=O)c2ccc3c(ccn3C)c2)CC1	/	/	-5%[46 µM]	/	/
O=S(=O)(c1ccc(Cl)c(NC(=S)N/N=C/c2ccc(O)cc2)c1)N1CCOCC1	-16%	?	?	10µM*	-27%
COc1cc(/C=C(/C#N)c2nc3ccccc3[nH]2)ccc1OCC(=O)Nc1ccccc1C	0%	47	?	2%	-22%
COc1cc(OC)c2c(-c3ccccc3)cc(=O)oc2c1	/	/	30%[9.22 µM]	14µM*	/
Cc1cc(C(=O)NC(=S)Nc2ccccc2N2CCOCC2)ccc1[N+](=O)[O-]	7%	52	?	10µM*	-19%
O=C1NC2(CCCc3ccccc32)C(=O)N1CCOc1ccc(Br)cc1 (centres undefined)	-3%	-9	?	4%	16µM*
O=C(Cn1cnc2ccccc2c1=O)NCc1cccs1	/	/	-9%[46 µM]	1%	/
COc1ccc(C2=CC3=C(Br)C(=O)C(C)(OC(=O)CCc4ccccc4)C(=O)C3=CO2)cc1 (centres undefined)	1%	/	/	3%	-8%
Cn1c(SCC(=O)N2CCCc3ccccc32)ncc(C(=O)Nc2ccccc2)c1=O	/	/	-4%[46 µM]	/	/
C/C(Cl)=C\CSc1nnc2n(N)c(=O)c3ccccc3n12	4%	-16	-8%	18µM*	-18%
BrC(=C\c1ccccc1)/C=N/n1cnnc1	/	/	?	13%	/
O=C1OC(c2ccccc2)c2ccccc21 (centres undefined)	-2%	33	-5%	14µM*	-10%
CC(=O)Oc1cccc(N2C(=O)C3C4C=CC(C4)C3C2=O)c1 (centres undefined)	-4%	-1	-2%	10%	-10%
O=C(COC(=O)COc1ccccc1[N+](=O)[O-])Nc1ccccc1Br	-5%	-2	-8%	18µM*	-18%
COc1ccc(N=C2NN=C(c3ccc4c(c3)OCCO4)CS2)cc1	-15%	30	-2%	25µM*	-3%
COCC(=O)NCc1ccc2c(c1)cc(C)n2C	0%	-113*	-10%	2%	25µM*
CCC1(CC)NC(=O)N(CC(=O)Nc2sc3c(c2C(N)=O)CCC3)C1=O	-8%	27	3%	22µM*	?
O=C1c2ccccc2C(=O)c2c1ccc(C(=O)N1CCCCC1)c2NCCO	0%	?	-15%	0%	?
CSc1nsc(SC)c1C(=O)NCCNS(=O)(=O)c1ccc(C)cc1	?	?	-8%	25µM*	20µM*
CC(/C=N/n1c(-c2ccccc2)n[nH]c1=S)=C\c1ccco1	-15%	40	-12%	?	?
CC1CCCCC1NC(=O)COC(=O)c1ccc2c(c1Cl)C(=O)c1ccccc1C2=O (centres undefined)	-1%	8	-9%	-16%	16µM*
CC1CCCN(C(=O)c2cc(F)c(F)cc2Cl)C1 (centres undefined)	1%	?	17%	4%	6.3µM*
COc1ccccc1N1CCN(c2cc(C)nc3c(-c4ccc(Cl)cc4)c(C)nn23)CC1	/	/	-1%[46 µM]	/	/
COc1ccccc1C(=O)Nc1nnn(C)n1	6%	21	?	11%	0%
SMILES	ALOX12 inhib	PNC assembly inh	Lamin A splicing	ALDH1A1 block	HPGD inh
COC(=O)c1cccc(-n2nnnc2SCC(=O)Nc2nc3c(s2)CCCC3)c1	-8%	26	-2%	?	20µM*
O=C(O)CNS(=O)(=O)c1ccc(F)cc1	-2%	?	-11%	-5%	5%
CCC(=O)N(CC(=O)Nc1sc(C)c(C)c1C(N)=O)C1CCCCC1	4%	?	-4%	?	-7%
Cc1c(CCOC(=O)c2cc([N+](=O)[O-])cc([N+](=O)[O-])c2)sc[n+]1CC(=O)c1ccc(Br)cc1	/	/	27%[46 µM]	2.5µM*	/
Cc1oc2ncnc(N3CCOCC3)c2c1C(=O)NCc1ccccc1	/	/	23%[46 µM]	/	/
CCOc1cc(CN2CCN(c3ccc(C(C)=O)cc3)CC2)ccc1OC	-2%	-25	-4%	18µM*	-9%

Screens: PubChem BioAssay, National Center for Advancing Translational Sciences (NCATS)
